Test results published in the supplement of paper PMC4466140.

Experiments:
Assay in all cases: SPOT peptide array binding signal intensity (averaged, normalized) (arbitrary units (background-subtracted, floor 0; scale differs between SH3 domains)); higher = stronger binding of the SH3 domain to the peptide
AgAbp1 = biological target: AgAbp1
Method in brief: (§1)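 Spot intensities were captured after detection with anti-GST antibody, an HRP-linked anti-mouse secondary and luminol, and quantified with Genespotter. The probes were GST-fused SH3 domains from four yeast species, produced in E. coli BL21(DE3), purified on glutathione Sepharose and incubated at 10 μg/ml overnight at 4°C on cellulose-bound synthetic 15-mer peptides with cysteines replaced by serines. Binding signal is the normalized, background-subtracted spot intensity averaged over replicates, and its arbitrary units differ between domains.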

AgBbc1 = biological target: AgBbc1
Method in brief: as §1

AgBem1-D1 = biological target: AgBem1-D1
Method in brief: as §1

AgBzz1-D1 = biological target: AgBzz1-D1
Method in brief: as §1

AgBzz1-D2 = biological target: AgBzz1-D2
Method in brief: as §1

AgCyk3 = biological target: AgCyk3
Method in brief: as §1

AgFus1 = biological target: AgFus1
Method in brief: as §1

AgHof1 = biological target: AgHof1
Method in brief: as §1

AgHse1 = biological target: AgHse1
Method in brief: as §1

AgLsb1 = biological target: AgLsb1
Method in brief: as §1

AgLsb4 = biological target: AgLsb4
Method in brief: as §1

AgMyo5 = biological target: AgMyo5
Method in brief: as §1

AgNbp2 = biological target: AgNbp2
Method in brief: as §1

AgRvs167 = biological target: AgRvs167
Method in brief: as §1

AgSho1 = biological target: AgSho1
Method in brief: as §1

AgSla1-D1-D2 = biological target: AgSla1-D1-D2
Method in brief: as §1

AgSla1-D3 = biological target: AgSla1-D3
Method in brief: as §1

CaAbp1-D1 = biological target: CaAbp1-D1
Method in brief: as §1

CaAbp1-D2 = biological target: CaAbp1-D2
Method in brief: as §1

CaBbc1 = biological target: CaBbc1
Method in brief: as §1

CaBem1-D1 = biological target: CaBem1-D1
Method in brief: as §1

CaBzz1-D1 = biological target: CaBzz1-D1
Method in brief: as §1

CaBzz1-D2 = biological target: CaBzz1-D2
Method in brief: as §1

CaCyk3 = biological target: CaCyk3
Method in brief: as §1

CaFus1 = biological target: CaFus1
Method in brief: as §1

CaHof1 = biological target: CaHof1
Method in brief: as §1

CaHse1 = biological target: CaHse1
Method in brief: as §1

CaLsb1 = biological target: CaLsb1
Method in brief: as §1

CaLsb4 = biological target: CaLsb4
Method in brief: as §1

CaMyo5 = biological target: CaMyo5
Method in brief: as §1

CaNbp2 = biological target: CaNbp2
Method in brief: as §1

CaRvs167 = biological target: CaRvs167
Method in brief: as §1

CaRvs167-3 = biological target: CaRvs167-3
Method in brief: as §1

CaSho1 = biological target: CaSho1
Method in brief: as §1

CaSla1-D1-D2 = biological target: CaSla1-D1-D2
Method in brief: as §1

CaSla1-D3 = biological target: CaSla1-D3
Method in brief: as §1

ScAbp1 = biological target: ScAbp1
Method in brief: as §1

ScBbc1 = biological target: ScBbc1
Method in brief: as §1

ScBem1-D1 = biological target: ScBem1-D1
Method in brief: as §1

ScBzz1-D1 = biological target: ScBzz1-D1
Method in brief: as §1

ScBzz1-D2 = biological target: ScBzz1-D2
Method in brief: as §1

ScCyk3 = biological target: ScCyk3
Method in brief: as §1

ScFus1 = biological target: ScFus1
Method in brief: as §1

ScHof1 = biological target: ScHof1
Method in brief: as §1

ScHse1 = biological target: ScHse1
Method in brief: as §1

ScLsb1 = biological target: ScLsb1
Method in brief: as §1

ScLsb2 = biological target: ScLsb2
Method in brief: as §1

ScLsb3 = biological target: ScLsb3
Method in brief: as §1

ScLsb4 = biological target: ScLsb4
Method in brief: as §1

ScMyo3 = biological target: ScMyo3
Method in brief: as §1

ScMyo5 = biological target: ScMyo5
Method in brief: as §1

ScNbp2 = biological target: ScNbp2
Method in brief: as §1

ScPex13 = biological target: ScPex13
Method in brief: as §1

ScRvs167 = biological target: ScRvs167
Method in brief: as §1

ScSho1 = biological target: ScSho1
Method in brief: as §1

ScSla1-D1-D2 = biological target: ScSla1-D1-D2
Method in brief: as §1

ScSla1-D3 = biological target: ScSla1-D3
Method in brief: as §1

SpAbp1-D1 = biological target: SpAbp1-D1
Method in brief: as §1

SpBbc1 = biological target: SpBbc1
Method in brief: as §1

SpBzz1-D1 = biological target: SpBzz1-D1
Method in brief: as §1

SpBzz1-D2 = biological target: SpBzz1-D2
Method in brief: as §1

SpCyk3 = biological target: SpCyk3
Method in brief: as §1

SpHof1 = biological target: SpHof1
Method in brief: as §1

SpHof1-2 = biological target: SpHof1-2
Method in brief: as §1

SpHof1-3 = biological target: SpHof1-3
Method in brief: as §1

SpHse1 = biological target: SpHse1
Method in brief: as §1

SpLsb1 = biological target: SpLsb1
Method in brief: as §1

SpLsb4 = biological target: SpLsb4
Method in brief: as §1

SpMyo1 = biological target: SpMyo1
Method in brief: as §1

SpNbp2 = biological target: SpNbp2
Method in brief: as §1

SpPex13 = biological target: SpPex13
Method in brief: as §1

SpRvs167 = biological target: SpRvs167
Method in brief: as §1

SpSla1-D1-D2 = biological target: SpSla1-D1-D2
Method in brief: as §1

SpSla1-D3 = biological target: SpSla1-D3
Method in brief: as §1

B1: unnamed (peptide)
chain: VNFRRIPTGPDSPPT
AgAbp1
  SPOT peptide array binding signal intensity: ≤ 0
AgBbc1
  SPOT peptide array binding signal intensity: 2.5
AgBem1-D1
  SPOT peptide array binding signal intensity: 13
AgBzz1-D1
  SPOT peptide array binding signal intensity: 23
AgBzz1-D2
  SPOT peptide array binding signal intensity: 258
AgCyk3
  SPOT peptide array binding signal intensity: ≤ 0
AgFus1
  SPOT peptide array binding signal intensity: 45
AgHof1
  SPOT peptide array binding signal intensity: 6
AgHse1
  SPOT peptide array binding signal intensity: 132
AgLsb1
  SPOT peptide array binding signal intensity: 0.5
AgLsb4
  SPOT peptide array binding signal intensity: 5
AgMyo5
  SPOT peptide array binding signal intensity: ≤ 0
AgNbp2
  SPOT peptide array binding signal intensity: ≤ 0
AgRvs167
  SPOT peptide array binding signal intensity: 3.17
AgSho1
  SPOT peptide array binding signal intensity: 1
AgSla1-D1-D2
  SPOT peptide array binding signal intensity: ≤ 0
AgSla1-D3
  SPOT peptide array binding signal intensity: 0.5
CaAbp1-D1
  SPOT peptide array binding signal intensity: ≤ 0
CaAbp1-D2
  SPOT peptide array binding signal intensity: ≤ 0
CaBbc1
  SPOT peptide array binding signal intensity: 6.75
CaBem1-D1
  SPOT peptide array binding signal intensity: 6
CaBzz1-D1
  SPOT peptide array binding signal intensity: 41
CaBzz1-D2
  SPOT peptide array binding signal intensity: 16.5
CaCyk3
  SPOT peptide array binding signal intensity: 6
CaFus1
  SPOT peptide array binding signal intensity: 141
CaHof1
  SPOT peptide array binding signal intensity: ≤ 0
CaHse1
  SPOT peptide array binding signal intensity: 3.5
CaLsb1
  SPOT peptide array binding signal intensity: ≤ 0
CaLsb4
  SPOT peptide array binding signal intensity: 18.5
CaMyo5
  SPOT peptide array binding signal intensity: 0.5
CaNbp2
  SPOT peptide array binding signal intensity: 113
CaRvs167
  SPOT peptide array binding signal intensity: 1.33
CaRvs167-3
  SPOT peptide array binding signal intensity: 115
CaSho1
  SPOT peptide array binding signal intensity: 94.5
CaSla1-D1-D2
  SPOT peptide array binding signal intensity: ≤ 0
CaSla1-D3
  SPOT peptide array binding signal intensity: ≤ 0
ScAbp1
  SPOT peptide array binding signal intensity: 4
ScBbc1
  SPOT peptide array binding signal intensity: 2
ScBem1-D1
  SPOT peptide array binding signal intensity: ≤ 0
ScBzz1-D1
  SPOT peptide array binding signal intensity: 6
ScBzz1-D2
  SPOT peptide array binding signal intensity: 8.5
ScCyk3
  SPOT peptide array binding signal intensity: 1.5
ScFus1
  SPOT peptide array binding signal intensity: 30
ScHof1
  SPOT peptide array binding signal intensity: 0.5
ScHse1
  SPOT peptide array binding signal intensity: 278
ScLsb1
  SPOT peptide array binding signal intensity: ≤ 0
ScLsb2
  SPOT peptide array binding signal intensity: ≤ 0
ScLsb3
  SPOT peptide array binding signal intensity: 79
ScLsb4
  SPOT peptide array binding signal intensity: 11
ScMyo3
  SPOT peptide array binding signal intensity: ≤ 0
ScMyo5
  SPOT peptide array binding signal intensity: ≤ 0
ScNbp2
  SPOT peptide array binding signal intensity: 35.5
ScPex13
  SPOT peptide array binding signal intensity: 22.8
ScRvs167
  SPOT peptide array binding signal intensity: 0.167
ScSho1
  SPOT peptide array binding signal intensity: 96.5
ScSla1-D1-D2
  SPOT peptide array binding signal intensity: ≤ 0
ScSla1-D3
  SPOT peptide array binding signal intensity: 2.5
SpAbp1-D1
  SPOT peptide array binding signal intensity: ≤ 0
SpBbc1
  SPOT peptide array binding signal intensity: ≤ 0
SpBzz1-D1
  SPOT peptide array binding signal intensity: 50
SpBzz1-D2
  SPOT peptide array binding signal intensity: 0.25
SpCyk3
  SPOT peptide array binding signal intensity: ≤ 0
SpHof1
  SPOT peptide array binding signal intensity: 178
SpHof1-2
  SPOT peptide array binding signal intensity: 6
SpHof1-3
  SPOT peptide array binding signal intensity: 0.75
SpHse1
  SPOT peptide array binding signal intensity: 192
SpLsb1
  SPOT peptide array binding signal intensity: ≤ 0
SpLsb4
  SPOT peptide array binding signal intensity: 27.5
SpMyo1
  SPOT peptide array binding signal intensity: 2.5
SpNbp2
  SPOT peptide array binding signal intensity: 14.5
SpPex13
  SPOT peptide array binding signal intensity: ≤ 0
SpRvs167
  SPOT peptide array binding signal intensity: 10.7
SpSla1-D1-D2
  SPOT peptide array binding signal intensity: ≤ 0
SpSla1-D3
  SPOT peptide array binding signal intensity: ≤ 0

B2: unnamed (peptide)
chain: PSRRDSLSIPRAVDA
SpBzz1-D2
  SPOT peptide array binding signal intensity: 1.5
SpCyk3
  SPOT peptide array binding signal intensity: 3.5
SpHof1
  SPOT peptide array binding signal intensity: 1.25
SpHof1-2
  SPOT peptide array binding signal intensity: 0.5
SpHof1-3
  SPOT peptide array binding signal intensity: 1
SpHse1
  SPOT peptide array binding signal intensity: 21.2
SpLsb1
  SPOT peptide array binding signal intensity: ≤ 0
SpLsb4
  SPOT peptide array binding signal intensity: ≤ 0
SpMyo1
  SPOT peptide array binding signal intensity: ≤ 0
SpNbp2
  SPOT peptide array binding signal intensity: ≤ 0
SpPex13
  SPOT peptide array binding signal intensity: ≤ 0
SpRvs167
  SPOT peptide array binding signal intensity: 1.33
SpSla1-D1-D2
  SPOT peptide array binding signal intensity: 2
SpSla1-D3
  SPOT peptide array binding signal intensity: 1
